PD-1 reverse act: activators reversing PD-1 mediated T-cell inhibition. primary human CD4 T cells, PD-L1 beads, CellTiter-Glo 96 h. activation, % (no concentration beside the values). 29,000 tested, under 10 active; call rule not given here
U2OS ROS induce: inducers of reactive oxygen species in cancer cells | ROS induction (% of piperlongumine), % at 10 µM | AID 624156 | hit rate 2% among 46,000 | U2OS ROS induction, H2DCF-DA fluorescence; in the data active = ROS induction above about 79%, passing the limit was not always enough; inconclusive = no clear call, values can overlap the other calls
YB-1 expression: YB-1 expression inhibition. hit rate 0.37% among 30,000. AID 434959. U2OS, qRT-PCR YB-1 vs CDIP delta delta Cp, 16 h; active compounds read high; zero = DMSO, each unit about twofold. delta delta Cp (YB-1 minus CDIP) (concentration not given with the values);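 active = delta delta Cp rounded down to an integer at or above 3, about 3 SD of DMSO wells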;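 also: higher means less YB-1 transcript or more CDIP transcript relative to DMSO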
NOMO-1 viab: STK33 inhibitor candidate reducing NOMO-1 cell viability | hit rate 7.5% among 37,000 | AID 2330 | inhibition, % (no concentration beside the values) | NOMO-1 AML viability, CellTiter-Glo luminescence, 72 h; in the data active = inhibition above about 80%; inconclusive = no clear call, values can overlap the other calls
A number is an active result; 0 = inactive; ? = inconclusive; - = no result shown; ! = not confirmed by another sample. The entries come from a sample that favours hits as a whole.

SMILES	PD-1 reverse act	U2OS ROS induce	YB-1 expression	NOMO-1 viab
C[C@@H]1CN([C@@H](C)CO)C(=O)Cc2cc(NC(=O)C3CCCCC3)ccc2O[C@@H]1CN(C)Cc1ccc(Cl)c(Cl)c1	-	0	0	123.3
C=C(C)[C@@H]1CC=C(/C=N/NC(=O)CCCCC(=O)NO)CC1	-	0	0	-
Fc1ccc(N(Cc2nc3ccccc3[nH]2)Cc2nc3ccccc3[nH]2)cc1	-	-	-	100
COc1ccc([N+](=O)[O-])c(NC(=O)c2cnn3c(C(F)F)cc(-c4ccc(C)cc4)nc23)c1	-	-	-	0
O=C(CCCC1=NS(=O)(=O)c2ccccc2N1)N1CCCCCC1	-	0	-	-
C[C@@H]1CCCCO[C@H](CN(C)CC2CCCCC2)[C@@H](C)CN([C@H](C)CO)C(=O)c2cc(NS(=O)(=O)c3ccccc3)ccc2O1	0	119	0	0
C[C@H](CO)N1C[C@H](C)[C@H](CN(C)C(=O)Nc2ccc(C(F)(F)F)cc2)Oc2ccc(NC(=O)Nc3ccc(C(F)(F)F)cc3)cc2CC1=O	-	0	0	114
Cc1ccc(S(=O)(=O)N(C)C[C@@H]2Oc3c(NC(=O)c4nc5ccccc5s4)cccc3C(=O)N([C@H](C)CO)C[C@H]2C)cc1	0	0	0	?
Cc1sc2nc3c4ccccc4c(NCC4CCCO4)nn3c(=O)c2c1C (configuration not stated)	0	0	0	86.9
N#CC1=C(N)C(C#N)=c2s/c(=C/c3cccc(F)c3)c(=O)n2C1c1cccc(F)c1 (configuration not stated)	0	0	0	116
CC(=O)N/C(=C/c1ccc(Cl)c(Cl)c1)C(=O)O	0	0	0	0
NC[C@@H]1O[C@H](c2ccccc2)Cc2c1ccc(O)c2O	-	0	0	112
C[C@@H]1CN([C@@H](C)CO)C(=O)c2cccc(NC(=O)CCCCCC(=O)Nc3ccccc3N)c2O[C@H]1CN(C)Cc1ccc(Oc2ccccc2)cc1	0	133	0	141
C[C@@H]1CN([C@@H](C)CO)C(=O)c2cc(NC(=O)Nc3ccccc3)ccc2O[C@@H]1CN(C)C(=O)Nc1ccc(C(F)(F)F)cc1	0	0	0	102.0
COc1ccc(C2(CNC(=O)C3COc4ccccc4O3)CCCC2)cc1OC (configuration not stated)	-	-	-	0
C[C@@H]1CN([C@@H](C)CO)C(=O)Cc2cc(NC(=O)Nc3ccc(C(F)(F)F)cc3)ccc2O[C@@H]1CN(C)C(=O)Nc1ccc(F)cc1	0	0	0	115
CC(C)(C)c1ccc(C(O)CCCN2CCC(C(O)(c3ccccc3)c3ccccc3)CC2)cc1 (configuration not stated)	0	0	0	142
N#CC(C(=Nc1ccccc1)SCc1ccc(Cl)cc1)c1nc2ccccc2[nH]1 (configuration not stated)	-	0	-	-
C[C@H](CO)N1C[C@H](C)[C@H](CN(C)Cc2ccc(C(=O)Nc3ccccc3N)cc2)Oc2ccc(NC(=O)Nc3ccc(C(F)(F)F)cc3)cc2CC1=O	0	?	0	140
COc1cccc(NC(=O)CSc2nnc(-c3ccc(Cl)cc3)n2-c2cccc(C)c2)c1	0	0	-	123
O=C(CSC(=S)N1CCOCC1)c1c[nH]c2ccccc12	-	0	-	-
Cc1ccc(S(=O)(=O)N(C)C[C@@H]2Oc3c(NC(=O)c4nc5ccccc5s4)cccc3C(=O)N([C@@H](C)CO)C[C@@H]2C)cc1	-	0	0	0
C[C@@H]1CN([C@H](C)CO)C(=O)c2cccc(NC(=O)CCCCCC(=O)Nc3ccccc3N)c2O[C@@H]1CN(C)Cc1ccncc1	0	0	0	0
COc1cccc(NC(=O)CSc2nnc(-c3cccc(OC)c3)n2-c2ccc(Cl)cc2)c1	0	0	-	0
COC(=O)c1ccc(NC(=O)CN(c2cc(Cl)c(Cl)cc2Cl)S(C)(=O)=O)cc1	0	0	-	0
SMILES	PD-1 reverse act	U2OS ROS induce	YB-1 expression	NOMO-1 viab
C[C@H](CO)N1C[C@H](C)[C@H](CN(C)Cc2ccccc2)Oc2ccc(NS(=O)(=O)c3ccccc3)cc2CC1=O	0	0	0	0
COC(=O)c1ccccc1NC(=O)CSc1nnc(-c2ccccc2)o1	-	-	-	0
COc1ccc(S(=O)(=O)N(C)C[C@H]2Oc3c(NC(=O)c4nc5ccccc5s4)cccc3C(=O)N([C@@H](C)CO)C[C@H]2C)cc1	-	0	7.87	0
Cc1cc2c(c(=O)n1CCN1CCOCC1)C(c1cccc(F)c1)C(C#N)=C(N)O2 (configuration not stated)	0	0	0	0
CN1CCN(CCCN2c3ccccc3Sc3ccc(C(F)(F)F)cc32)CC1	-	0	0	111.9!
COc1ccc(CN(C)C[C@@H]2Oc3ccc(NS(=O)(=O)c4ccccc4)cc3CC(=O)N([C@H](C)CO)C[C@@H]2C)cc1	0	0	0	0
C[C@H]1CN([C@@H](C)CO)C(=O)Cc2cc(NC(=O)NC3CCCCC3)ccc2O[C@@H]1CN(C)Cc1ccc(Cl)c(Cl)c1	0	0	0	105.4
COc1ccc(S(=O)(=O)N(C)CC(=O)Nc2ccc(Br)cc2F)cc1OC	0	0	-	0
C[C@H]1CN([C@@H](C)CO)C(=O)c2cccc(NC(=O)C3CCCCC3)c2O[C@@H]1CN(C)Cc1ccc(C(F)(F)F)cc1	0	0	0	91.0
C[C@H]1CN([C@@H](C)CO)C(=O)c2cc(NC(=O)Nc3ccccc3)ccc2O[C@@H]1CN(C)C(=O)Nc1ccc(C(F)(F)F)cc1	0	0	0	0
C[C@@H]1CN([C@H](C)CO)C(=O)c2cc(NC(=O)Nc3ccccc3)ccc2O[C@@H]1CN(C)C(=O)Nc1ccc(C(F)(F)F)cc1	0	0	0	86.7
C[C@@H]1CN([C@@H](C)CO)C(=O)Cc2cc(NC(=O)c3ccncc3)ccc2O[C@@H]1CN(C)Cc1ccccc1	0	0	0	0
COc1ccc(-c2cc(C(F)F)n3ncc(C(=O)Nc4cccc(NC(C)=O)c4)c3n2)cc1	0	155	-	0
COc1ccc(S(=O)(=O)Nc2ccc3c(c2)CC(=O)N([C@H](C)CO)C[C@H](C)[C@H](CN(C)Cc2ccc(Oc4ccccc4)cc2)O3)cc1	-	0	0	106
Cc1cc(/C=C(/C#N)S(C)(=O)=O)c2c(C)ccc(C(C)C)cc1-2	-	85.4	-	-
C[C@@H]1CN([C@H](C)CO)C(=O)c2cccc(NC(=O)CCCCCC(=O)Nc3ccccc3N)c2O[C@@H]1CN(C)Cc1ccc(-c2ccccc2)cc1	0	0	0	126

High-throughput results deposited in PubChem by Broad Institute.
